# Experimental data: PubChem BioAssay AID493248 (Broad Institute, 2011)
# Out of some 2,300 compounds screened, about 1,400 (61%) were called active. Not shown: some 7% with an inconclusive outcome. The rule behind the calls is not given here. So high a share suggests a set chosen from earlier hits. Not all results are given here. Entries with a potency or affinity are not part of this list.
# Target: FAD-linked sulfhydryl oxidase ALR (Homo sapiens) (UniProt P55789)
# Assay: ALR-catalysed DTT oxidation blockers – biochemical, H2O2 detection, luminescence, cherry-pick, dose response (AID 493248)
# Details: purified ALR, H2O2 HRP-luminol luminescence; at 10 µM (top of the series)
# Chain of FAD-linked sulfhydryl oxidase ALR (Homo sapiens) (P55789 whole entry, looked up): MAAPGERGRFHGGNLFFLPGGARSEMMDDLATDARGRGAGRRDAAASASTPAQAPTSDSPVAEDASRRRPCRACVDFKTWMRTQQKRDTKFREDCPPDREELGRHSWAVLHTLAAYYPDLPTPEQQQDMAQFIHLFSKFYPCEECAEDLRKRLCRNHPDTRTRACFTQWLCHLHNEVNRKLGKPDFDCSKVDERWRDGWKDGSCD
row,SMILES,"activity change, negative = inhibition [%]"
1,Cc1nc(NS(=O)(=O)c2ccccc2C)c2c3c(sc2n1)CCC3,-0.709
2,CC1CCc2c(sc(NC(=O)c3ccccc3C(=O)O)c2C#N)C1 (stereo unspecified),-85.9
3,CCCCNc1cc(NC(C)=O)cc2cc(OC)c(OC)cc12,-66.6
4,COc1cccc(NC(=O)c2cc(OC)c(OC)c(OC)c2Br)c1,4.6
5,O=S(=O)(Nc1ncnc2sc3c(c12)CCC3)c1cc(F)ccc1F,5.9
6,CCC1(C)OC(=O)NN(c2ccc(C)cc2)C1(C)O (stereo unspecified),-35.5
7,COc1ccc(-c2cc(C(=O)NN)[nH]n2)cc1OC,-15.4
8,Cc1ccc(O)c(-c2cc(C(=O)NCc3ccncc3)[nH]n2)c1,-50.3
9,O=C(Nc1ccccc1F)c1ccc(Cn2cc(Cl)cn2)cc1,-100
10,Cn1nnc2c[n+](CC(=O)c3ccc(Cl)cc3)cc(Br)c21,-31
11,Cc1cc(-c2n[nH]c(=S)n2-c2ccc(C)c(C)c2)no1,-43
12,COc1ccc(-c2n[nH]c(=S)n2-c2ccc(C)cc2)cc1OC,3.4
13,Cc1ccc(-n2c([C@@H]3C[C@H]3c3ccccc3)n[nH]c2=S)cc1,-34.6
14,Cc1cccc(-n2c(-c3ccncc3)n[nH]c2=S)c1,-2.76
15,O=C(Cn1cc(C(F)(F)F)ccc1=O)N/N=C/c1ccc(O)cc1,174
16,COc1cc(/C=N/Nc2ccc(C(F)(F)F)cn2)ccc1O,-15
17,COC(=O)Cc1c(C)c2ccc(OC(=O)c3ccccc3)cc2oc1=O,31.5
18,CCCN(Cc1ccc(N(CC)CC)cc1)CC1CC1,-0.019
19,CN(CC(=O)NC1CCCCC1)S(=O)(=O)c1cccc2cccnc12,5.38
20,O=C(Cc1ccccc1)Nc1ccc(C(=O)Nc2ccccc2C(=O)O)cc1,5.48
21,O=S(=O)(NCCCN1CCN(c2ccccc2F)CC1)c1cccc2cccnc12,20.3
22,O=C(O)c1cccc(NC(=O)c2cccc(S(=O)(=O)Nc3cccc([N+](=O)[O-])c3)c2)c1,-2.25
23,CNCc1ccccc1Sc1ccc(O)c(O)c1,-78.5
24,CC(C)NC(=O)c1ccc(CSCc2ccccc2Cl)o1,-4.45

row,SMILES,"activity change, negative = inhibition [%]"
1,CC(=O)c1c(C)oc(C)c1CSCc1ccc(C(=O)O)o1,16.7
2,Cc1cc(-c2ccccc2)nc2cc(C(=O)NCc3ccco3)nn12,-17.4
3,CS(=O)(=O)c1nsc2nc(=O)c(/C=C3\C=Nc4ccccc43)c(N)n12,-69.9
4,CCCc1nn2c(N)c(/C=C3\C=Nc4ccccc43)c(=O)nc2s1,-38
5,CCC(=O)Nc1ccc(C(=O)NCCCn2ccnc2)cc1,87.5
6,CCCC(=O)NC(c1ccc(N(C)C)cc1)c1ccc2cccnc2c1O (stereo unspecified),268
7,CC1=Nc2cccc3cccc(c23)N1C,-10.4
8,Cc1nc(-c2cccc(N)c2)cs1,-3.17
9,O=S(=O)(c1ccc(Cl)nc1)N1CCC(Cc2ccccc2)CC1,-5.04
10,Cc1nc([N+](=O)[O-])c(Br)n1CC(=O)c1ccc(Cl)cc1,-18.7
11,CO/N=C/NC(=O)c1ccc([N+](=O)[O-])c(CS(=O)(=O)c2ccc(Cl)cc2)c1,7.26
12,Cc1nn(C(C)C(=O)N/N=C/c2ccc(N(C)C)cc2)c(C)c1[N+](=O)[O-] (stereo unspecified),-45.7
13,COc1ccccc1-c1c(-c2ccc(O)cc2O)n[nH]c1C(F)(F)F,267
14,COc1cccc(Oc2cn[nH]c2-c2ccc(O)cc2O)c1,-53.3
15,Cc1cc(/C=C2\C(=N)N3N=CSC3=NC2=O)c(C)n1Cc1ccccc1,-36.4
16,Cn1nnnc1SCc1csc(Nc2ccccc2)n1,-51.7
17,CCN1C(=O)/C(=C/N(C)C)c2ccccc21,14.1
18,Cc1ccc(-c2nc(-c3ccc(Cl)cc3)sc2CC(=O)O)c(C)c1,-95.8
19,Cc1ccc(-c2sc(-c3cccnc3)nc2CC(=O)O)cc1,-3.54
20,CCCCC(=O)Nc1ccnc(-c2cccnc2)n1,34
21,CN(C)c1cccc2c(/C=N/O)ccc(N(C)C)c12,3.9
22,O=C(Cc1cccs1)N/N=C\c1ccc(O)cc1,-96.8
23,Cc1ccc(C(=O)Nc2cccc([N+](=O)[O-])c2)cc1S(=O)(=O)Nc1ccc(C(=O)O)cc1,-15
24,COc1cccc2sc(Nc3nnc(-c4ccccc4Cl)o3)nc12,-55.9

row,SMILES,"activity change, negative = inhibition [%]"
1,Cc1noc(C(=O)N2CCN(c3ccccc3)CC2)c1Cl,-27.4
2,Cc1onc(C(=O)N2CCN(c3ccccc3)CC2)c1[N+](=O)[O-],-51.4
3,c1ccc2c(c1)CC(N1CCCCC1)c1ccccc1N2 (stereo unspecified),-14.9
4,C=CCNC(=O)c1ccccc1S(=O)c1ccccc1C#N (stereo unspecified),-6.74
5,Nc1nc(CN2CCN(C(=O)c3ccco3)CC2)nc(Nc2cccc(Cl)c2)n1,-24.8
6,CN1CCN(S(=O)(=O)c2ccc(N)cc2)CC1,-29.3
7,Brc1ccc(-c2ncc3ccccn23)cc1,-33.1
8,Cc1nn(C)c(Sc2ccccc2N)c1[N+](=O)[O-],-39.9
9,O=[N+]([O-])c1ccc2c(c1)CNc1ccccc1O2,-57.2
10,O=C(O)c1ccccc1CSC1=NCCS1,-98.5
11,CC(=O)Nc1ccc(SC[C@H](CC(C)C)N2CCN(CC(C)C)CCC2=O)cc1,0.961
12,O=C(O)c1ccc(-n2c(/C=C/c3cccc([N+](=O)[O-])c3)nc3ccccc3c2=O)cc1,-30.3
13,CC1CCN(CCCNC(=O)c2ccc(CSCc3cccc(Cl)c3)o2)CC1,26.9
14,COc1cccc(N2CCN(C(=O)c3cc(C)oc3C)CC2)c1,-48.7
15,O=C(c1ccc(CS(=O)(=O)c2ccc(Br)cc2)o1)N1CCCC1,43.5
16,O=C(c1ccc(CS(=O)Cc2ccccc2Cl)o1)N1CCN(c2cccc(Cl)c2)CC1 (stereo unspecified),45.7
17,COc1ccc(-c2coc3cc(O)ccc3c2=O)cc1O,-45.2
18,COC(=O)c1c(-c2ccc(C)cc2)csc1N,-4.41
19,Cc1oc(-c2ccccc2)cc1C(=O)Nc1cccc(C(=O)O)c1,-45.5
20,COc1ccccc1C(=O)Nc1nc2nc(-c3ccccc3)cc(=O)n2[nH]1,-46.5
21,Cc1cccc(C(=O)Nc2ccc(O)cc2)c1,-86.3
22,Cc1cc(C)nc(NS(=O)(=O)c2ccc(NC(=O)Cc3ccccc3F)cc2)n1,-98.5
23,c1ccc(CCCN2CCN(c3ccccc3)CC2)cc1,-9.66
24,O=C(CCCC1=NS(=O)(=O)c2ccccc2N1)N1CCN(c2ccc(Cl)cc2)CC1,-50.1

row,SMILES,"activity change, negative = inhibition [%]"
1,Cc1nc2nc(C)c(CCC(=O)N3CCN(c4ccccc4)CC3)c(C)n2n1,-54.1
2,COC(=O)c1ccc(NC(=O)CN2CCN(c3ccccc3)CC2)cc1,-30.3
3,Cc1nn(-c2ccccc2)c2nc(-c3ccco3)cc(C(=O)O)c12,-53.4
4,COC(=O)c1ccc(CSc2ncnc3c2nnn3-c2ccc(F)cc2)o1,-6.9
5,COC(=O)c1ccc(CSc2nc3ccc(Cl)cc3[nH]2)o1,-47.5
6,O=C1c2cc(O)c(O)cc2S(=O)(=O)C1c1ccccc1 (stereo unspecified),-13
7,COc1ccc(-n2cnnc2SCc2cnc(-c3ccccc3)s2)cc1,-99.2
8,Cc1nc2ccc(NC(=O)c3ccco3)cc2nc1C,-98.9
9,Oc1ccc(C2C[C@H]3CC[C@@H]2C3)cc1O (stereo partly specified),0.253
10,O=C(O)CCCN1C(=O)/C(=C\C(Cl)=C\c2ccccc2)SC1=S,-28.9
11,CN(C)c1ccc(N2CC(C)(C)C2=O)cc1,9.24
12,Cc1cccn2cc(-c3cccc(S(=O)(=O)N4CCCCC4)c3)nc12,-98.3
13,Cc1cc(C)c2ccc(N)nc2c1O,-14.6
14,COc1cc(C)nc(Oc2ccc(/C=N/O)cc2)n1,-95.2
15,CCN1CCN(C(=O)Nc2ccc(Cc3ccc(NC(=O)N4CCN(CC)CC4)cc3)cc2)CC1,-18.9
16,COCc1nnc(NC(=O)c2ccc(S(=O)(=O)N3CCCc4ccccc43)cc2)o1,-34.2
17,CCCC(O)(c1ccc(OC)cc1)C(CN(C)C)c1ccccc1 (stereo unspecified),4.55
18,Nc1ccccc1Nc1c(F)c(F)nc(F)c1Cl,-37.7
19,Cc1ccc[n+](-c2nc([O-])sc2/C=N/Nc2ccc([N+](=O)[O-])cc2)c1,-43.9
20,O=C(CNC(=O)c1ccco1)Nc1ccc(N2CCCCCC2)cc1,-0.183
21,O=C(NCc1ccco1)C1CC(=O)N(c2ccc(O)cc2)C1 (stereo unspecified),-85.4
22,O=C(CN1CCN(c2ccc(O)cc2)CC1)Nc1cc(S(=O)(=O)N2CCCC2)ccc1Cl,-40.9
23,COc1cc(/C=C/c2sc3ccccc3[n+]2CCCS(=O)(=O)[O-])ccc1O,-105
24,Nc1nc(-c2ccc3c(c2)CCCC3)cs1,-97

row,SMILES,"activity change, negative = inhibition [%]"
1,COc1ccc2c(c1)c1ncn(CCc3ccccc3)c(=O)c1n2C,-0.427
2,O=c1[nH]c(=S)[nH]c2sccc12,-34.4
3,Cc1ccc(CNC(=O)c2ccc(CS(=O)Cc3ccccc3Cl)o2)cc1 (stereo unspecified),-1.87
4,O=c1oc2c3c4c(cc2s1)CCCN4CCC3,-13.7
5,Cc1ccc(N2CCN(S(=O)(=O)c3ccc4c(c3)NC(=O)C(C)C(=O)N4)CC2C)cc1 (stereo unspecified),-30.2
6,CC(C)n1cc(C(=O)N2CCCC(N3CCN(c4cccc(Cl)c4)CC3)C2)cn1 (stereo unspecified),-43.2
7,Cc1cccc(N2CCN(C(=O)Cn3sc4nc(C)cc(C)c4c3=O)CC2C)c1 (stereo unspecified),-57.4
8,O=c1oc2ccccc2cc1-c1ccc(O)cc1O,371
9,Cc1c(Cl)c(-c2n[nH]c(=S)n2CC(C)C)nn1C,-54.1
10,Cn1cc(Cl)c(-c2n[nH]c(=S)n2-c2ccc(F)cc2)n1,18.2
11,CC(C)(C)c1ccc(C(=O)Oc2ccccc2CCC(=O)O)cc1,-56
12,CC(C)(C)c1ccc(Oc2ccc(N)cn2)cc1,49.2
13,CN(C)c1ccc(C(=O)N2CCCC2)cc1,-10.3
14,CC1CCN(C(=S)c2ccc(O)cc2)CC1,-30
15,CC1CCCCC1n1c(-c2cccnc2)n[nH]c1=S (stereo unspecified),-2.8
16,C=CCn1c(-c2sccc2C)n[nH]c1=S,0.591
17,COc1ccc(-c2n[nH]c(=S)n2Cc2ccco2)cc1,-32.4
18,S=c1[nH]nc(-c2ccco2)n1/N=C/C=C/c1ccccc1,-45.1
19,N#Cc1ccccc1S(=O)(=O)N1CCN(C(=O)Cc2coc3cc(O)ccc23)CC1,-102
20,CCN(C=NC1=NN(c2cccc(C(F)(F)F)c2)CC1)CC,4.04
